tim10-1 inh – growth inhibitors of tim10-1 mutant yeast, primary screen, luminescence, uHTS. S. cerevisiae tim10-1 ts strain growth, BacTiter-Glo, 24 h. 330,000 tested, 2.2% active. AID 463190, 2010. inhibition, % at 20 µM;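 active = inhibition of at least 40%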;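 note: mutant grown at 25 °C; 0% = DMSO wells with yeast and 100% = wells holding no yeast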
NLRP3 yeast inh – NALP3 inflammasome inhibitors in reconstituted yeast, primary screen, luminescence, uHTS; Yeast reconstituted NLRP3/ASC/caspase-1, beta-gal luminescence, 24 h; inhibition, % at 10 µM; 330,000 tested, 0.39% active; AID 2825, 2010;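 active = inhibition of 50% or more; inactive = inhibition below 50%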;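 note: plate controls were induced DMSO wells for no effect and uninduced yeast grown without galactose for full effect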
V-ATPase pH – regulators of yeast V-ATPase proton pumping, primary screen, pHLuorin cytosolic pH fluorescence | S. cerevisiae | response, % at 10 µM | 350,000 tested, 0.37% active | AID 504577, 2011; in the data active = response mostly above about 7.3%, no sharp cut-off; inactive = mostly below about 5.4%; note: actives read high
NALP1 inh – NALP1 inflammasome inhibitors in reconstituted yeast, colorimetric, S. cerevisiae, triplicate retest. S. cerevisiae NALP1/ASC/caspase-1 growth, X-gal OD620, 72 h. inhibition, % at 10 µM. 280,000 tested, 0.61% active; in the data active = inhibition mostly above about 24%, no sharp cut-off; inactive = mostly below about 32%
tim23-1 inh – growth inhibitors of tim23-1 mutant yeast, primary screen, luminescence, uHTS; 330,000 tested, 1.3% active; inhibition, % at 20 µM; S. cerevisiae tim23-1 growth, BacTiter-Glo luminescence, 24 h;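 active = growth inhibition of the mutant yeast at or above 50%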;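 note: temperature-sensitive mutant grown at 25 °C; plate controls were DMSO-treated mutant yeast for no effect and medium wells lacking yeast for full effect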
TIM10 inh – growth inhibitors of isogenic TIM10 control yeast, primary screen, counter-screen for tim10-1 yeast inhibitor project, luminescence, uHTS; 330,000 tested, 1.4% active; AID 463195, 2010; inhibition, % at 10 µM; S. cerevisiae TIM10 strain growth, BacTiter-Glo luminescence, 24 h;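 active = inhibition of 40% or more at the single tested concentration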;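 note: wild-type TIM10 isogenic control strain grown at permissive 25 °C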
Numbers without * were called inactive. In the library only some 4.2% were active in any assay of this set; here they are far more common.

Screening N#CC(C#N)=C1C=C2C=C(N3CCCCCC3)CCC2CC1 (configuration not stated) returned V-ATPase pH 234* and NALP1 inh 36.
`Cc1onc(-c2ccccc2Cl)c1-c1nc(-c2ccncc2)no1` gave tim10-1 inh 3, NLRP3 yeast inh 5, V-ATPase pH 21*, NALP1 inh -5, tim23-1 inh -9 and TIM10 inh 6.
`O=[N+]([O-])c1nn(-c2ccc3c(c2)OCCO3)n(O)c1=NCCCO` gave tim10-1 inh 16, NLRP3 yeast inh 1, V-ATPase pH -1, NALP1 inh 5, tim23-1 inh 4 and TIM10 inh 8.
Screening COc1cc(OC)cc(C(=O)N[C@H](C(=O)NC2CCCc3ccccc32)C(C)C)c1 (some centres not stated) returned tim10-1 inh 3, NLRP3 yeast inh 12, V-ATPase pH -1, tim23-1 inh -8 and TIM10 inh 2.
Screening O=C(CN(C(=O)c1csnn1)c1cccc(C(F)(F)F)c1)NCCc1ccccc1 returned tim10-1 inh -7, NLRP3 yeast inh 13, V-ATPase pH 2, NALP1 inh 8, tim23-1 inh 7 and TIM10 inh 10.
For O=C(Nc1cccc(N=Cc2cc(Br)cc(Br)c2O)c1)c1ccco1 the results were V-ATPase pH -4 and NALP1 inh 65*.
For Cc1ccc(N(C(C)C(=O)O)S(=O)(=O)c2c(C)[nH]c(=O)[nH]c2=O)cc1 (configuration not stated) the results were tim10-1 inh 2, NLRP3 yeast inh 6, V-ATPase pH 1, NALP1 inh 42*, tim23-1 inh -5 and TIM10 inh 11.
CC1(CCC(=O)N2CCCC(N3CCN(c4cccc(C(F)(F)F)c4)CC3)C2)CC1 (configuration not stated) was read as tim10-1 inh 19, NLRP3 yeast inh 5, V-ATPase pH -2, NALP1 inh 8, tim23-1 inh 31 and TIM10 inh 22.
Screening Cc1noc(C)c1CSCC(=O)Oc1ccc(N(C)S(=O)(=O)c2ccc(Cl)cc2)cc1 returned tim10-1 inh 9, NLRP3 yeast inh 20, V-ATPase pH -1, tim23-1 inh 18 and TIM10 inh -4.
For O=C(Nc1ccc(S(=O)(=O)NCc2ccccc2)cc1)C1CCCCC1 the results were tim10-1 inh -4, NLRP3 yeast inh 4, V-ATPase pH -8, NALP1 inh 32*, tim23-1 inh 6 and TIM10 inh -2.
`S=c1[nH]nc(-c2cc(-c3ccccc3)n[nH]2)n1/N=C/c1ccccc1` gave tim10-1 inh -3, NLRP3 yeast inh 16, V-ATPase pH -3, tim23-1 inh -7 and TIM10 inh -10.
COc1ccc(N2C(=O)CC(N(C)CCc3ccc(OC)c(OC)c3)C2=O)cc1 (configuration not stated) was read as tim10-1 inh 32, NLRP3 yeast inh 20, V-ATPase pH -1, NALP1 inh 41*, tim23-1 inh 25 and TIM10 inh 27.
COc1ccc(NS(=O)(=O)c2cc(NC(=O)CCc3ccccc3)ccc2N2CCOCC2)cc1 was read as V-ATPase pH 2.
Screening CCCCN(CCCC)S(=O)(=O)c1ccc(NC(=O)CN2CCOCC2)cc1 returned tim10-1 inh 27, NLRP3 yeast inh 16, V-ATPase pH -2, NALP1 inh 41*, tim23-1 inh 20 and TIM10 inh 8.
`COc1ccc(OCc2nnc(SCC(=O)N3C(C)CCCC3C)o2)cc1` (configuration not stated) gave tim10-1 inh -77, NLRP3 yeast inh 21, V-ATPase pH 1, NALP1 inh 14, tim23-1 inh 20 and TIM10 inh -5.
Screening COc1ccc(C(=O)N2c3cc4c(cc3C(C)=CC2(C)C)OCO4)cc1 returned V-ATPase pH 0 and NALP1 inh 26*.

Screening results from PubChem BioAssay.
